This is an account of results in PubChem BioAssay (NCI).

About 83,000 compounds went through this panel and 20% of them were active in at least one assay; those are over-represented in the sample as a whole.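 Results are percent growth after 48 hours of single-concentration exposure. 100 means growth as in untreated cells, lower positive values show inhibition; negative values down to -100 show cell death.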 A number with no mark means an inactive call. The source made the active and inactive calls. Rule for the calls: active = growth percent below 10; inactive = the rest.

Test systems include DU-145 prostate; MALME-3M melanoma; MDA-MB-231 breast; RXF 393 renal; SF-268 CNS; SF-295 CNS; SF-539 CNS; UACC-257 melanoma; M14 melanoma; HCT-15 colon; HT29 colon; SNB-75 CNS; SNB-19 CNS; U251 CNS; PC-3 prostate; SK-MEL-5 melanoma; UACC-62 melanoma; LOX IMVI melanoma; SK-MEL-28 melanoma.
Holding throughout (assay): NCI-60 one-dose screen, 48 h (100 = growth as untreated, 0 = no growth, -100 = all killed)
In a further assay the test system is K-562 leukemia. Particulars: 10 µM unless noted.

With `O=C(N/N=C/c1ccc(B(O)O)s1)c1[nH]c2ccc(Br)cc2c1-c1ccccc1`, the growth with DU-145 prostate (10 µM unless noted) was -56.4% (active); with K-562 leukemia, 2.64% (active); in the assay with MALME-3M melanoma (10 µM unless noted), -96.2% (active); with MDA-MB-231 breast (10 µM unless noted), -88.1% (active); with RXF 393 renal (10 µM unless noted) it was -94.3% (active); in the assay with SF-268 CNS (10 µM unless noted) it was -37.2% (active). Moreover, the growth was -98.1% (active) with SF-295 CNS (10 µM unless noted); -98.8% (active) in the assay on SF-539 CNS (10 µM unless noted); -77.4% (active) in the assay on UACC-257 melanoma (10 µM unless noted); -67.4% (active) in the assay on M14 melanoma (10 µM unless noted); -92.4% (active) in the assay with HCT-15 colon (10 µM unless noted); -63.3% (active) in the assay on HT29 colon (10 µM unless noted). Besides, the growth is -72.7% (active) with SNB-75 CNS (10 µM unless noted); -97.3% (active) in the assay on SNB-19 CNS (10 µM unless noted); -79.8% (active) in the assay with U251 CNS (10 µM unless noted); -9.11% (active) in the assay on PC-3 prostate (10 µM unless noted); -95.3% (active) in the assay with SK-MEL-5 melanoma (10 µM unless noted); -99.5% (active) in the assay with UACC-62 melanoma (10 µM unless noted). In addition, the growth in the assay on LOX IMVI melanoma (10 µM unless noted) was -99.3% (active); in the assay with SK-MEL-28 melanoma (10 µM unless noted), -93.3% (active).

`CC/C(=C(/c1ccc(O)cc1)c1ccc(OCCN(C)C(=O)COCCOCCNC(=O)Cc2ccc3c(c2)CN([C@@H]2CCC(=O)NC2=O)C3=O)cc1)c1ccccc1`: the growth in the assay with DU-145 prostate (1 µM) is 104%; in the assay on DU-145 prostate (10 µM), 105%; with MALME-3M melanoma (1 µM), 51.4%; with MALME-3M melanoma (10 µM), 1.5% (active); with MDA-MB-231 breast (1 µM), 9.31% (active); in the assay on MDA-MB-231 breast (10 µM), -22.2% (active). Besides, the growth with RXF 393 renal (1 µM) was 97.4%; in the assay on RXF 393 renal (10 µM) it was 99.2%; in the assay with SF-268 CNS (1 µM), 96.2%; in the assay with SF-268 CNS (10 µM), 61.3%; with SF-295 CNS (1 µM), 101%; in the assay with SF-295 CNS (10 µM), 94.7%. Further, the growth with SF-539 CNS (1 µM) was 80.7%; with SF-539 CNS (10 µM), 65.3%; in the assay on UACC-257 melanoma (1 µM) it was 101%; in the assay on UACC-257 melanoma (10 µM), 99.8%; in the assay on M14 melanoma (1 µM) it was 92.8%; in the assay on M14 melanoma (10 µM), 65.4%. Also, the growth in the assay on HCT-15 colon (1 µM) is 107%; in the assay on HCT-15 colon (10 µM) it was 105%; in the assay on HT29 colon (1 µM), 102%; in the assay with HT29 colon (10 µM), 83%; in the assay on SNB-75 CNS (1 µM) it was 59.6%; in the assay with SNB-75 CNS (10 µM), 22.7%. Besides, the growth in the assay with SNB-19 CNS (1 µM) was 79.5%; in the assay on SNB-19 CNS (10 µM) it was 47.5%; with U251 CNS (1 µM), 91.9%; in the assay on U251 CNS (10 µM), 88.7%; in the assay on PC-3 prostate (1 µM), 52.8%; in the assay with PC-3 prostate (10 µM), 24.4%. Also, the growth with SK-MEL-5 melanoma (1 µM) is 96.3%; with SK-MEL-5 melanoma (10 µM) it was 65.8%; in the assay on UACC-62 melanoma (1 µM) it was 95.6%; in the assay with UACC-62 melanoma (10 µM), 88.2%; with LOX IMVI melanoma (1 µM) it was 95.1%; in the assay with LOX IMVI melanoma (10 µM), 92.1%. The growth in the assay with SK-MEL-28 melanoma (1 µM) is 98.3%; in the assay on SK-MEL-28 melanoma (10 µM), 74.3%.

For the molecule `O=C1/C(=C/c2cccc3c2OCO3)Cc2c(F)cc(Br)cc21`, the growth was 115% in the assay with DU-145 prostate (10 µM unless noted); 109% in the assay on K-562 leukemia; 103% in the assay on MALME-3M melanoma (10 µM unless noted); 115% with MDA-MB-231 breast (10 µM unless noted); 104% with RXF 393 renal (10 µM unless noted); 109% in the assay on SF-268 CNS (10 µM unless noted). Also, the growth in the assay on SF-295 CNS (10 µM unless noted) was 96%; in the assay on SF-539 CNS (10 µM unless noted) it was 99.7%; in the assay with UACC-257 melanoma (10 µM unless noted) it was 114%; in the assay with M14 melanoma (10 µM unless noted) it was 98.9%; with HCT-15 colon (10 µM unless noted), 102%; in the assay on HT29 colon (10 µM unless noted), 118%. Besides, the growth in the assay on SNB-75 CNS (10 µM unless noted) was 97.1%; with SNB-19 CNS (10 µM unless noted), 103%; in the assay on U251 CNS (10 µM unless noted), 105%; in the assay with PC-3 prostate (10 µM unless noted), 107%; in the assay with SK-MEL-5 melanoma (10 µM unless noted), 101%; in the assay with UACC-62 melanoma (10 µM unless noted) it was 91.8%. Also, the values for the growth in the assay with LOX IMVI melanoma (10 µM unless noted) and with SK-MEL-28 melanoma (10 µM unless noted) were 99.8% and 115%, respectively.

On to `CN1C(=O)/C(=C\C(=O)c2cc3ccccc3oc2=O)c2ccccc21`, for which the growth in the assay on DU-145 prostate (10 µM unless noted) is 71.1%; with K-562 leukemia, 25.6%; with MALME-3M melanoma (10 µM unless noted), 43.2%; in the assay with MDA-MB-231 breast (10 µM unless noted), 58.7%; with RXF 393 renal (10 µM unless noted) it was 30.5%; in the assay with SF-268 CNS (10 µM unless noted) it was 77.4%. Besides, the growth is 97.3% in the assay on SF-295 CNS (10 µM unless noted); 54% in the assay with SF-539 CNS (10 µM unless noted); 91.9% with UACC-257 melanoma (10 µM unless noted); 58.7% in the assay with M14 melanoma (10 µM unless noted); 39.7% with HCT-15 colon (10 µM unless noted); 93.4% in the assay with HT29 colon (10 µM unless noted). The growth is 96.8% in the assay with SNB-75 CNS (10 µM unless noted); 78.9% in the assay with SNB-19 CNS (10 µM unless noted); 42.6% with U251 CNS (10 µM unless noted); 84.5% in the assay on PC-3 prostate (10 µM unless noted); 92.1% with SK-MEL-5 melanoma (10 µM unless noted); 42.6% in the assay on UACC-62 melanoma (10 µM unless noted). Moreover, the growth was 58.9% in the assay with LOX IMVI melanoma (10 µM unless noted) and 60.8% in the assay with SK-MEL-28 melanoma (10 µM unless noted).

In the case of `COc1cc(CNC(=O)C[C@H](C)CCC=C(C)C)ccc1OCc1cn(-c2cccc(C(F)(F)F)c2)nn1`, the growth was 101% in the assay with DU-145 prostate (10 µM unless noted); 59% in the assay on K-562 leukemia; 80.8% with MALME-3M melanoma (10 µM unless noted); 87.2% with MDA-MB-231 breast (10 µM unless noted); 88.3% in the assay on RXF 393 renal (10 µM unless noted); 83.9% with SF-268 CNS (10 µM unless noted). For the same molecule, the growth with SF-295 CNS (10 µM unless noted) is 72.9%; in the assay with SF-539 CNS (10 µM unless noted) it was 16.3%; with UACC-257 melanoma (10 µM unless noted), 104%; with M14 melanoma (10 µM unless noted), 92.1%; with HCT-15 colon (10 µM unless noted), 56.8%; with HT29 colon (10 µM unless noted), 96.6%. For the same molecule, the growth in the assay on SNB-75 CNS (10 µM unless noted) was 65.2%; in the assay on SNB-19 CNS (10 µM unless noted) it was 97.2%; in the assay with U251 CNS (10 µM unless noted) it was 51%; in the assay on PC-3 prostate (10 µM unless noted), 82.5%; with SK-MEL-5 melanoma (10 µM unless noted), 78.8%; in the assay on UACC-62 melanoma (10 µM unless noted), 72.1%. For the same molecule, the growth in the assay on LOX IMVI melanoma (10 µM unless noted) is 80.7%; in the assay with SK-MEL-28 melanoma (10 µM unless noted) it was 91.6%.

On to `O=C(Nc1ccc(Cl)c(C(F)(F)F)c1)N1CCN(c2cc(-c3cn(-c4ccccc4)nc3-c3cccc(O)c3)ccn2)CC1`, for which the growth in the assay with DU-145 prostate (10 µM unless noted) was 22.5%; in the assay with K-562 leukemia, 14.8%; in the assay on MALME-3M melanoma (10 µM unless noted), -31.4% (active); with MDA-MB-231 breast (10 µM unless noted), -48.6% (active); in the assay on RXF 393 renal (10 µM unless noted), -35.4% (active); with SF-268 CNS (10 µM unless noted) it was 2.35% (active). Also, the growth with SF-295 CNS (10 µM unless noted) was -37.2% (active); in the assay with SF-539 CNS (10 µM unless noted) it was 7.9% (active); in the assay on UACC-257 melanoma (10 µM unless noted), -16.6% (active); in the assay on M14 melanoma (10 µM unless noted) it was -19.3% (active); in the assay on HCT-15 colon (10 µM unless noted) it was -7.34% (active); with HT29 colon (10 µM unless noted), -35.3% (active). The growth is 5.08% (active) with SNB-75 CNS (10 µM unless noted); 17% with SNB-19 CNS (10 µM unless noted); 11.8% in the assay on U251 CNS (10 µM unless noted); 6.31% (active) in the assay with PC-3 prostate (10 µM unless noted); -97.2% (active) with SK-MEL-5 melanoma (10 µM unless noted); -88.6% (active) in the assay with UACC-62 melanoma (10 µM unless noted). Moreover, the values for the growth in the assay on LOX IMVI melanoma (10 µM unless noted) and with SK-MEL-28 melanoma (10 µM unless noted) were -76.9% (active) and -24.8% (active), respectively.
